The supplement of paper PMC3545927
The other results are listed elsewhere or left out. The true hit rate is not given.

Molecular target: furin, P09958
Experiment: furin cleavage Z-score vs untreated control; higher = more cleavage, active = 3.5 or more, inactive = 1 or less, 8 variable residues between constant flanks
Outline: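 In 50 mM HEPES pH 7.5 with CaCl2 and NaCl, purified furin was incubated with bead-anchored 8-mer peptide–cDNA fusions at 1:10 enzyme:substrate in 0.01 ml. Incubation times were 7.5, 15 and 30 min. DNA set free by cleavage was adapter-tagged by PCR and sequenced, with read counts taken as abundance. Log counts relative to furin-free reactions, after lowess adjustment and median absolute deviation scaling, form the cleavage Z-score.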

furin, P09958, sequence (P09958 whole entry): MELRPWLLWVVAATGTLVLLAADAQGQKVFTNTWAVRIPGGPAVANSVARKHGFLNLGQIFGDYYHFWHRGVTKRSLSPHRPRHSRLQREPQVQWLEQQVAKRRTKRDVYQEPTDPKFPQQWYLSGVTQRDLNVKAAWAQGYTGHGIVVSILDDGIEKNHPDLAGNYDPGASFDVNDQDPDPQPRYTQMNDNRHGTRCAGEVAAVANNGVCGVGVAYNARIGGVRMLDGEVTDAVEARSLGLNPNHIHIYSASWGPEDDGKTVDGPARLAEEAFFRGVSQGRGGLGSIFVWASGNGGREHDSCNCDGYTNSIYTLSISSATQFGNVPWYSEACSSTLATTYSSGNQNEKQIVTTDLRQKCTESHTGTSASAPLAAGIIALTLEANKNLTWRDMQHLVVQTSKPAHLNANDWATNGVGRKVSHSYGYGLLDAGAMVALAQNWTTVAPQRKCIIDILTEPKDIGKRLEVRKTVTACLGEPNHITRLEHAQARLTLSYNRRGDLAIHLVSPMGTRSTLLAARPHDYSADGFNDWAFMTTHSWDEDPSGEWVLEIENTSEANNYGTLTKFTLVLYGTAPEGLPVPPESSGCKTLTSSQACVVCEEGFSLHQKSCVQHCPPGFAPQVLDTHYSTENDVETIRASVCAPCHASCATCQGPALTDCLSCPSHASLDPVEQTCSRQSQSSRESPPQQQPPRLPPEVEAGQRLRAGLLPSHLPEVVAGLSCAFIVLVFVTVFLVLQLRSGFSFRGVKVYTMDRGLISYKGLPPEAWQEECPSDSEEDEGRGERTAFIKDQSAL

| Sequence | furin cleavage Z-score (7.5 min) | furin cleavage Z-score (15 min) | furin cleavage Z-score (30 min) |
| --- | --- | --- | --- |
| CARAKREEKKAGNASASA [FS-2634] | 3.98 (active) | 2.96 | 4.64 (active) |
| CARAKRPLMVAGNASASA [FS-2884] | 0.123 (inactive) | 1.97 | -0.869 (inactive) |
| CARAKRAFLPAGNASASA [FS-1991] | 3.35 | 4.79 (active) | 6.29 (active) |
| CARAKRTTKRAGNASASA [FS-3241] | 8.36 (active) | 10.4 (active) | 9.38 (active) |
| CARAKRRWAPAGNASASA [FS-2638] | 0.9 (inactive) | 1.95 | 0.773 (inactive) |
| CARAKRRAIRAGNASASA [FS-2637] | 10.3 (active) | 11.4 (active) | 9.08 (active) |
| CARAYRSSMRAGNASASA [FS-2894] | -1.12 (inactive) | -1.44 (inactive) | -1.22 (inactive) |
| CAAATLGFGAAGNASASA [HC790] | -0.962 (inactive) | 1.23 | 1.13 |
| CARDGRKVTVAGNASASA [FS-2902] | -0.804 (inactive) | -0.377 (inactive) | -1.67 (inactive) |
| CARAKRRGGGAGNASASA [FS-2886] | 0.374 (inactive) | -1.9 (inactive) | 0.196 (inactive) |
| CARAKRKVTRAGNASASA [FS-2636] | 3.09 | 4.94 (active) | 4.17 (active) |
| CANLLSVEEAAGNASASA [HC1411] | 1.03 | -1.37 (inactive) | 1.04 |
| CARKGRSYGSAGNASASA [FS-1902] | 2.38 | 4.19 (active) | 3.35 |
| CARKRRPYGSAGNASASA [FS-1960] | -0.105 (inactive) | 0.526 (inactive) | -2 (inactive) |
| CARKNRSTASAGNASASA [FS-3159] | 4.98 (active) | 6.48 (active) | 5.71 (active) |
| CARKNRSFYAAGNASASA [FS-3222] | -0.489 (inactive) | 0.152 (inactive) | -1.6 (inactive) |
| CARKGRSQSVAGNASASA [FS-2688] | 0.447 (inactive) | 1.69 | 2.28 |
| CARKNRSQIVAGNASASA [FS-1731] | 0.382 (inactive) | 1.89 | 1.82 |
| CAESVTSTWVAGNASASA [HC2177] | 0.711 (inactive) | -0.0286 (inactive) | -0.582 (inactive) |
| CASCLWMMLLAGNASASA [HC527] | 0.0621 (inactive) | -0.464 (inactive) | 0.433 (inactive) |
| CAHYQDVLKEAGNASASA [HC1402] | -0.724 (inactive) | -0.493 (inactive) | 0.655 (inactive) |
| CAIRRRTQRCAGNASASA [FS-933] | 7.07 (active) | 6.92 (active) | 6.54 (active) |
| CAQRQRSVRCAGNASASA [FS-481] | 1.64 | 0.494 (inactive) | 0.731 (inactive) |
| CAYGAKDVRCAGNASASA [HC1422] | -0.0596 (inactive) | 0.548 (inactive) | 0.765 (inactive) |
| CAQRSRQVRCAGNASASA [FS-482] | 0.775 (inactive) | 0.292 (inactive) | 1.12 |
| CALSRRRVRCAGNASASA [FS-1543] | 10.2 (active) | 7.81 (active) | 8.22 (active) |
| CAINRRTGRPAGNASASA [FS-34] | -0.402 (inactive) | -1.89 (inactive) | -1.13 (inactive) |
| CALRERPVRCAGNASASA [FS-458] | 2.04 | 2.12 | 4.39 (active) |
